Measurements: PubChem BioAssay AID1814 (Broad Institute, 2009)
Screen size: about 300,000 compounds; about 22,000 (7.3%) were called active. Roughly 2% stayed inconclusive and do not appear here. No stated cut-off is given here; in the data, active means activity score below about -60%; inconclusive means mostly about -28% to -61%; inactive means positive scores. This excerpt belongs to a sample that is enriched for actives.

Assay: Activators working through SNCA 5'UTR binding (MLPCN) (AID 1814)
Details: alpha-synuclein 5'UTR reporter, activators screen; active compounds read low; tested at 7.5 µM

Activity score, active:
CSCc1ccc(C(=O)Nc2cc(C)cc(C)c2)cc1 -126%, C/C(=N\NC(=O)c1ccc(C)cc1)C1C(=O)c2ccccc2C1=O -78.5%, CCOC(=O)C1C(=O)C=C(c2ccc(OC)cc2)CC1c1ccco1 (stereo not drawn) -74.2%, Cc1ccc(N)cc1-n1c(C)ccc1C -77.6%, Cc1ccc(C(=O)Nc2nnc(-c3cccs3)s2)cc1C -218%, CCOC(=O)c1nn(-c2cccc(C)c2)cc1C(=O)c1ccccc1 -90.5%, COc1ccc(COC(=O)c2n[nH]c3ccccc23)cc1F -96.4%, Oc1ccccc1-c1cc(-c2ccc(Cl)cc2)n[nH]1 -126%, CC1CCCN(c2ccc(C(=O)NCCc3ccccc3)cn2)C1 (stereo not drawn) -104%, O=C(Nc1nc2ccc([N+](=O)[O-])cc2s1)c1ccncc1 -104%, c1ccc(-c2ccc(OCCN3CCOCC3)cc2)cc1 -93.6%, COc1cccc(/C=C2\C=C(c3ccc(C)cc3)OC2=O)c1OC(C)=O -65.8%, Cc1nc(-c2ccccc2)sc1C(=O)/C=C/N(C)C -76.2%, CC(=O)Oc1ccccc1C(=O)Nc1ncc([N+](=O)[O-])s1 -68.7%, CSc1ccccc1-c1nnc(-c2ccc(Cl)cc2)o1 -146%, CC(C)(C)C(=O)Nc1ccc(-c2cn3cccnc3n2)cc1 -130%, O=C(Nc1ccc(N2CCOCC2)nc1)c1c(F)cccc1F -91.2%, CCn1c2ccccc2c2cc(NC(=O)C/C(C)=N/NC(=O)c3ccccc3N)ccc21 -110%, Cc1ccc2nc(-c3ccc(SCC(=O)Nc4cc(C)on4)nc3)[nH]c2c1 -160%, Cc1ccc(-n2nc3cc(Cl)c(NC(=O)c4ccco4)cc3n2)cc1 -179%, COCCn1c(=NC(=O)c2ccccc2[N+](=O)[O-])sc2cc(S(C)(=O)=O)ccc21 -151%, Cc1ccc(O)c(-c2cc(C(=O)NCc3ccccc3)[nH]n2)c1 -148%, CC(=C/c1ccccc1)/C=N/NC(=O)c1cc(C)oc1C -125%, Cc1ccc(O)c(CNc2nc3ccccc3[nH]2)c1 -69.9%, CSc1ccccc1NC(=O)c1cc(C2CC2)on1 -116%, Cc1cccc(-n2ncc3c(N4CCc5ccccc54)ncnc32)c1 -164%, O=C(c1cc(-c2cccs2)on1)N1CCCCC1 -73.9%, COc1ccccc1C1=Nc2cccc3cccc(c23)N1 -62.4%, COc1ccc(-c2csc(NC(=O)COC(=O)c3ccc(Br)o3)n2)cc1 -106%, Cc1ccc(SCC(=O)Nc2ccc3c(c2)OCCO3)cc1 -96.9%, O=C(Nc1cccc(Cl)c1)OCc1ccccn1 -131%, COc1cccc(-c2nn(-c3ccccc3)cc2/C=C(\C#N)C(=O)NCCCn2ccnc2)c1 -65.4%, O=C(Cc1cccs1)NCc1cccc(C(F)(F)F)c1 -110%, Cc1cc(Cl)ccc1OCc1nc(-c2ccncc2)no1 -162%, COc1ccc2nc(NC(=O)c3ccc(Br)s3)sc2c1 -209%, Cc1cccc(N2Cc3ccccc3C2=NC(=O)c2ccc(Cl)nc2)c1 -115%, Cc1cc(Cl)nc(NC(=O)Nc2cccc(Cl)c2)n1 -64.7%, COc1ccc(CCn2c(=N)c(C(=O)NCc3ccco3)cc3c(=O)n4cccc(C)c4nc32)cc1 -87.1%, Cc1ccnc(NC(=O)c2ccc(NC(=O)c3ccco3)cc2)c1 -164%, CC(C)c1ccc(NC(=S)NC2CC3C=CC2C3)cc1 (stereo not drawn) -134%, COC(=O)c1ccc(Nc2ncnc3sccc23)cc1 -125%, Cc1nc(NC(=O)c2ccc3c(c2)OCCO3)ccc1Br -116%, Fc1cc(F)c2nc(Nc3nc4c(F)cccc4s3)sc2c1 -218%, Cc1cccc(NC(=O)/C=C/c2ccc3c(c2)OCO3)n1 -88%, NNc1nc2c(Cl)cccc2s1 -119%, CC(=O)Nc1ccc(NC(=O)CN2CCCC(C)C2)c(Cl)c1 (stereo not drawn) -105%, CSc1ccccc1OCc1cc(C(=O)N2C[C@H]3CC[C@H]2C3)no1 -85.5%, O=C(c1noc2c1CCCC2)N1CCc2ccccc2C1 -165%, Cc1cc(C(=O)N/N=C/c2ccccc2[N+](=O)[O-])c(C)o1 -112%, Cc1ccnc2nc(C(=O)Nc3nnc(-c4ccccc4)o3)nn12 -72%, O=c1c2cc(-c3ccccc3)sc2nc2n1N=C(c1cccs1)CS2 -105%, O=C(Nc1ccc(C2CC2(Cl)Cl)cc1)c1cccc([N+](=O)[O-])c1 (stereo not drawn) -92.3%, Cc1ccc(-c2csc(NC(=O)c3cnccn3)n2)cc1C -97.7%, CC(=O)Nc1ccc(/C=N/NC(=O)c2cccs2)cc1 -159%, CCN1/C(=C\c2ccc3ccccc3[n+]2CC)Sc2cc(C)ccc21 -332%, Cc1csc(NC(=O)C2=COCCO2)n1 -132%, COc1ccc(-c2nnc(SCc3cccnc3)o2)cc1 -128%, CCc1ccccc1OCC(=O)Nc1ccc2c(c1)OCCO2 -104%, CC1(C)C2CC=C(/C=N/NC(=O)c3ccc(Cl)cc3)C1C2 (stereo not drawn) -63.4%, NC(=O)Cc1ccc2sc(-c3ccccc3)nc2c1 -98.2%, CN1CCN(/N=C/c2ccc(-c3ccc([N+](=O)[O-])cc3)o2)CC1 -128%, CC(C)COC(=O)c1ccc(NC(=O)C2C3C=CC(C3)C2C(=O)O)cc1 (stereo not drawn) -101%, S=C(NCCc1ccccc1)N1CCCCC1 -106%, CCOc1ccc(/C=N/NC(N)=S)cc1 -63.3%, COc1ccc2ccccc2c1CNCc1ccccn1 -104%, CCOc1ccc(C(=O)Nc2nccs2)cc1[N+](=O)[O-] -123%, Nc1ccccc1/C=N\N=C/c1ccccc1N -112%, Cc1cc(NC(=O)c2ccc(F)cc2)ccc1NC(=O)c1ccco1 -63.3%, O=C(CSc1ccccn1)Nc1nc2c(ccc3ccccc32)s1 -63.2%, COc1ccc(/C=N/Nc2nc3ccccc3o2)cc1OC -162%, O=C(OCc1ccccc1F)c1ccc2c(c1)OCCO2 -210%, O=C(c1cc(-c2ccc(O)cc2)on1)N1CCCc2ccccc21 -95.6%, O=C(NC(=S)Nc1ccccc1C(=O)O)c1ccc(-c2ccc(Br)cc2)o1 -123%, Cc1c(Cl)cccc1NC(=O)Nc1ccc(C(=O)N2CCCC2)cc1 -77.6%, O=c1c2ccccc2ncn1/N=C/c1ccccc1 -192%, O=C(Nc1ccc([N+](=O)[O-])cc1)C1CC12CCC2 (stereo not drawn) -78.2%, Cc1nc2ccccc2cc1OCc1ccc(F)cc1 -71.1%, Cc1ccccc1C(=O)Nc1ccc(N2CCCCCC2)cc1 -160%, Cc1cccc(C(=O)Nc2ccc(Oc3cnccn3)cc2)c1 -86.6%, CC(Cc1cccs1)NC(=O)c1cccc(Cl)c1 (stereo not drawn) -95.5%, Cc1cccc(NC(=O)c2ccc3ccccc3n2)n1 -103%, CN1CCN(NC(=O)Nc2ccc(Br)cc2)CC1 -64.9%, CC(C)=CCc1c(O)c(CC=C(C)C)c2occ(-c3ccc(O)cc3)c(=O)c2c1O -75.6%, COc1ccc(S(=O)(=O)N2CCCC(C(=O)Nc3ccc(NC(=O)c4ccccn4)cc3)C2)cc1 (stereo not drawn) -87.5%, COCCN(C(=O)c1ccco1)c1nnc(-c2ccc(OC)cc2)s1 -68.7%, O=C(NC1CC1)c1ccc(-c2ccccc2)cc1 -142%, COc1cccc(OCc2cc(C(=O)N3CCN(C(=O)c4ccco4)CC3)no2)c1 -121%, COC(=O)c1cn(CC(=O)NCc2cccs2)c2ccccc12 -111%

Activity score, inactive:
O=C(CN1C(=O)C2C3C=CC(C3)C2C1=O)Nc1nc(-c2ccccn2)cs1 (stereo not drawn) 82.4%, C=CCOc1ccc(/C=C2\SC(=S)N(CCC(=O)O)C2=O)cc1 80%, COC(=O)Cc1csc(/N=C/c2c(O)n(-c3cccc(C(F)(F)F)c3)c(=O)c3ccccc23)n1 81.8%, Cc1cccc2cc3c(N)c(C(=O)N4CCCc5ccccc54)sc3nc12 85.2%, COC(=O)Nc1nc2ccc(Sc3ccccc3)cc2[nH]1 59.2%, CC[n+]1cc(C)ccc1/C=C/c1ccc(N(C)C)cc1 90.6%, CCCCCCCCn1c2c(c(=N)c3c1CCC3)CCCC2 101%, CC1CN/C(=C\C(=O)c2ccc(Br)cc2)C(=O)N1 (stereo not drawn) 62%, COc1cccc(/C=C/c2ccc3ccccc3n2)c1OC(C)=O 83.1%, COC(=O)c1sc(NC(=O)c2ccc(OC)cc2OC)nc1C 101%, CCCOc1ccccc1C1CC(=O)Nc2cc3c(cc21)OCO3 (stereo not drawn) 111%, CC(C)n1cnc2c(Nc3cccc(Cl)c3)nc(N(CCO)CCCO)nc21 64.7%, CN1c2ccc(C=O)c3c(C=O)ccc(c23)N(C)C1(C)C 67%, Cc1ccc2nc(-c3ccc(Br)cc3)cn2c1 63.2%, O=c1oc2ccccc2cc1-c1cn(-c2ccccc2)c(=S)[nH]1 119%
